10 compounds from paper PMC5540273 (PLoS ONE, 2017) can be followed below.

Some test systems named below: S6K1; SBK1; SGK2; SGK3; SGK; SIK2; SIK; SLK; SNRK; SRC; SRMS; SRPK1.
Holding throughout (settings): concentration: 1 μM, replicates: in singlicate; n = 1
Test [1] concerns T1, RSK1(Kin.Dom.2-C-terminal).
T1 construct: gene RPS6KA1

The test system of test [2] is T2, RSK2(Kin.Dom.1-N-terminal).
T2 construct: gene RPS6KA3

Test [3] concerns T3, RSK2(Kin.Dom.2-C-terminal).
T3 construct: gene RPS6KA3

The subject of test [4] is T4, RSK3(Kin.Dom.1-N-terminal).
T4 construct: gene RPS6KA2

Test [5] deals with T5, RSK3(Kin.Dom.2-C-terminal).
T5 construct: gene RPS6KA2

Test [6] concerns T6, RSK4(Kin.Dom.1-N-terminal).
T6 construct: gene RPS6KA6

The subject of test [7] is T7, RSK4(Kin.Dom.2-C-terminal).
T7 construct: gene RPS6KA6

Another test relates to T8, SNARK.
T8 construct: gene NUAK2
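Also: KINOMEscan kinase panel screen.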

In the case of `COC(=O)C(NC(=O)NC1CCN(c2ccnc(Nc3ccc(F)cc3)n2)C1)c1ccccc1` (centres unmarked) [GSK1379712], the “%Inh” value came out at 18% in [1]; 0% in test [2]; 38% in test [3]; 0% in [4]; 11% in test [5]; 0% in test [6]. Besides, the “%Inh” value in test [7] was 7%; in the test with S6K1, 0%; in the test on SBK1, 8%; in the test on SGK2, 8%; with SGK3 it was 2%; in the test with SGK, 2%. In addition, the “%Inh” value with SIK2 worked out at 3%; in the test with SIK it was 0%; in the test with SLK it was 4%; in the test on SNARK, 5%; in the test with SNRK, 0%; with SRC, 0%. Besides, the “%Inh” value in the test with SRMS and in the test with SRPK1 was 0% in each case.

On to `CS(=O)(=O)Cc1ccc(Nc2nccc(-c3c(-c4cccc(NC(=O)C5CCCCC5)c4)nn4ncccc34)n2)cc1` [GSK350559], for which the “%Inh” value is recorded as 33% in test [1]; 13% in [2]; 11% in test [3]; 12% in [4]; 0% in [5]; 17% in [6]. In addition, the “%Inh” value stood at 9% in test [7]; 24% in the test with S6K1; 34% with SBK1; 40% with SGK2; 0% in the test on SGK3; 46% in the test with SGK. In addition, the “%Inh” value in the test with SIK2 is 0%; in the test on SIK, 0%; in the test with SLK, 53%; with SNARK, 7%; in the test on SNRK, 16%; in the test with SRC it was 30%. Further, the results for the “%Inh” value in the test with SRMS and in the test with SRPK1 were 3% and 29%, respectively.

As for `CS(=O)(=O)CCNCc1nc(-c2ccc3ncnc(Nc4ccc5c(cnn5Cc5ccccc5)c4)c3c2)cs1.Cl.Cl` [GW569716], the “%Inh” value in [1] amounted to 0%; in test [2], 0%; in test [3], 0%; in test [4] it was 0%; in [5] it was 4%; in test [6] it was 0%. Further, the “%Inh” value in test [7] is 5%; in the test with S6K1, 5%; in the test on SBK1 it was 0%; in the test with SGK2 it was 7%; in the test on SGK3, 0%; in the test with SGK, 3%. Also, the “%Inh” value with SIK2, with SIK, in the test with SLK, with SNARK, in the test with SNRK and in the test with SRC was 0% each time. The results for the “%Inh” value in the test on SRMS and in the test on SRPK1 were 0% and 14%, respectively.

For `Fc1ccc(-c2nc3n(c2-c2ccncc2)CCS3)cc1` [GI98581], the “%Inh” value is recorded as 22% in [1]; 1% in test [2]; 7% in test [3]; 18% in test [4]; 11% in [5]; 0% in test [6]. The “%Inh” value in [7] amounted to 88%; in the test with S6K1 it was 33%; in the test with SBK1 it was 21%; in the test with SGK2, 6%; with SGK3 it was 0%; with SGK, 0%. For the same compound, the “%Inh” value stood at 0% in the test on SIK2; 17% in the test on SIK; 25% with SLK; 0% in the test with SNARK; 0% in the test with SNRK; 9% in the test on SRC. Also, the “%Inh” value with SRMS came to 0%; in the test on SRPK1, 23%.

As for `Nc1nccc(-c2c(-c3ccc(F)cc3)ncn2C2CCN(Cc3ccccc3)CC2)n1` [SB-219980], the “%Inh” value in [1] turned out to be 41%; in test [2], 41%; in test [3], 0%; in test [4], 4%; in test [5] it was 5%; in test [6], 30%. For the same compound, the “%Inh” value in [7] is 63%; with S6K1, 6%; in the test with SBK1, 35%; in the test on SGK2 it was 0%; with SGK3, 28%; in the test with SGK it was 2%. Besides, the “%Inh” value in the test on SIK2 turned out to be 24%; with SIK, 6%; with SLK, 0%; in the test with SNARK it was 38%; with SNRK, 0%; with SRC it was 0%. The entries for the “%Inh” value with SRMS and in the test with SRPK1 were 11% and 0%, respectively.

Consider `O=c1cc(N2CCOCC2)nc2n(Cc3ccccc3F)ccn12` [GSK2297428], for which the “%Inh” value amounted to 0% in test [1]; 0% in [2]; 0% in test [3]; 3% in test [4]; 0% in test [5]; 0% in [6]. The “%Inh” value in test [7] is 0%; in the test with S6K1, 0%; in the test with SBK1 it was 0%; in the test with SGK2, 0%; with SGK3, 4%; in the test on SGK, 0%. The “%Inh” value with SIK2 is on record as 0%; with SIK, 0%; with SLK, 28%; in the test with SNARK it was 0%; in the test with SNRK, 0%; with SRC, 0%. The “%Inh” value with SRMS and in the test on SRPK1 was 0% each time.

Consider `Cn1cncc1C(=O)NC1CCN(c2ccnc(Nc3ccc(F)cc3)n2)C1` (centres unmarked) [GSK1379717], for which the “%Inh” value in test [1] worked out at 12%; in test [2], 5%; in test [3] it was 0%; in [4], 0%; in test [5] it was 12%; in [6], 0%. Further, the “%Inh” value is recorded as 15% in [7]; 7% in the test on S6K1; 16% with SBK1; 7% in the test on SGK2; 0% in the test with SGK3; 14% with SGK. In addition, the “%Inh” value in the test with SIK2, in the test on SIK, with SLK, in the test with SNARK, in the test on SNRK and with SRC was 0% throughout. Further, the “%Inh” value with SRMS is on record as 0%; in the test on SRPK1 it was 100%.

In the case of `CCc1ccc(-c2ccc3c(c2)-c2n[nH]cc2S(=O)(=O)N3C)cc1`, the “%Inh” value in test [1] was found to be 30%; in test [2], 7%; in test [3] it was 52%; in test [4] it was 5%; in test [5], 17%; in test [6] it was 1%. For the same compound, the “%Inh” value in test [7] was determined as 20%; in the test on S6K1 it was 0%; in the test on SBK1, 0%; in the test with SGK2, 0%; with SGK3, 0%; in the test on SGK, 0%. In addition, the “%Inh” value with SIK2 amounted to 13%; in the test on SIK it was 29%; in the test with SLK it was 0%; with SNARK, 0%; in the test with SNRK it was 1%; in the test on SRC, 0%. Further, the “%Inh” value in the test on SRMS stood at 1%; in the test with SRPK1, 0%.

Take `Cc1ccc(NC(=O)Nc2ccccc2F)cc1-c1ccc(C(=O)Nc2ccncc2)cc1` [GSK1398477]: the “%Inh” value in test [1] stood at 0%; in test [2] it was 9%; in test [3] it was 6%; in test [4], 20%; in test [5] it was 0%; in test [6] it was 0%. Moreover, the “%Inh” value is listed as 14% in [7]; 13% in the test with S6K1; 28% in the test on SBK1; 0% in the test with SGK2; 0% in the test on SGK3; 0% in the test with SGK. In addition, the “%Inh” value was found to be 22% in the test with SIK2; 15% in the test on SIK; 34% in the test on SLK; 0% in the test with SNARK; 0% with SNRK; 27% in the test on SRC. In addition, the “%Inh” value in the test on SRMS was 0%; in the test on SRPK1, 52%.

As for `Cn1cncc1-c1cc2c(Nc3ccc(OCc4ccccc4)cc3)ncnc2cn1` [GW281179], the “%Inh” value in test [1] worked out at 0%; in test [2], 0%; in test [3], 0%; in test [4] it was 3%; in [5], 0%; in test [6] it was 0%. The “%Inh” value was determined as 9% in test [7]; 3% in the test on S6K1; 36% in the test with SBK1; 10% with SGK2; 0% in the test with SGK3; 4% in the test with SGK. Also, the “%Inh” value with SIK2 is on record as 0%; with SIK, 0%; in the test with SLK, 19%; with SNARK it was 0%; with SNRK, 0%; with SRC, 0%. For the same compound, the “%Inh” value was determined as 0% in the test with SRMS and 18% in the test on SRPK1.
